UHRF1 binding: blocks human UHRF1 binding to methylated DNA; Q96T88; UHRF1 binding to methylated oligo, TR-FRET; inhibition, % at 4.4 µM; 370,000 tested, 0.75% active; AID 687016;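 note: UHRF1 SRA domain binding a hemimethylated CpG hairpin DNA probe; 0% = median of test compound wells and 100% = reference inhibitor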
PRMT1 FP inh: inhibitors of human PRMT1. recombinant PRMT1, activity-based probe fluorescence polarization. AID 652257. Q99873. 370,000 tested, 1.3% active. inhibition, % at 2.79 µM;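 active = inhibition above about 21% made by adding two undisclosed values, limit read from the data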
MBD2 inh: blocks human MBD2 binding to methylated DNA | Q9UBB5 | TR-FRET, MBD2 binding to methylated oligonucleotide | inhibition, % at 4.4 µM | 370,000 tested, 0.31% active | AID 686964; in the data active = inhibition above about 13%
PfG6PD inh: PfG6PD (Plasmodium falciparum) enzyme inhibition; PfGluPho enzyme, NADPH resazurin-diaphorase fluorescence; 350,000 tested, 0.78% active; inhibition, % at 20 µM;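 active = inhibition reaching at least a set limit at 20 µM in the primary screen, cut at about 59% in these data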;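 note: 0% = DMSO wells with substrate and 100% = DMSO wells lacking glucose-6-phosphate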
PfM18AAP inh: blocks P. falciparum M18 aspartyl aminopeptidase; 290,000 tested, 1.2% active; inhibition, % at 7.35 µM; recombinant PfM18AAP, H-Glu-NHMec fluorogenic cleavage;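 active = inhibition above the campaign mean inhibition over all tested compounds plus 3 SD, cut at about 28% in these data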;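 note: 0% = plate median of test compound wells and 100% = 2 mM ZnCl2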
UHRF1 DNA bind: inhibits human UHRF1 binding to methylated oligonucleotide, MBD2 counter-screen | 1,000 tested, 25% active | TR-FRET | shares compounds with MBD2 inh | inhibition, % at 4.4 µM;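 note: UHRF1 SRA domain binding a labeled hemimethylated CpG hairpin DNA; 0% = vehicle only and 100% = reference inhibitor with vehicle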
MBD2 confirm: confirmation of human MBD2-DBD methylated oligonucleotide binding inhibitors | TR-FRET MBD2-DBD binding to methylated oligonucleotide | shares compounds with MBD2 inh | 1,000 tested, 26% active | inhibition, % at 4.4 µM; in the data active = inhibition above about 14%
An asterisk follows results filed as active; . = no result shown. The list is not random: actives were taken first. Their share in the collection is about 3.3%. Cut-off read from the data, not from the text of the source, unless noted: active = inhibition above about 21%; inactive = the rest.

SMILES	UHRF1 binding	PRMT1 FP inh	MBD2 inh	PfG6PD inh	PfM18AAP inh	UHRF1 DNA bind	MBD2 confirm
O=S(=O)(c1ccc(F)cc1)n1c(CN2CCOCC2)nc2ccccc21	2.4	1.1	-3.8	.	.	.	.
O=C(NCCN1CCN(C(=O)c2ccc(F)cc2)CC1)c1ccc(F)cc1	-0.1	-5.4	13.9*	4.8	-0.4	10.5	3.0
Cc1cnc(NC(=O)c2cc(-c3ccccc3)nn2-c2ccccc2)s1	-0.7	-0.6	25.1*	-7.5	.	4.9	3.2
CCCCNS(=O)(=O)CC1NCc2ccccc21 (stereo not drawn)	0.0	-0.7	-7.9	.	.	.	.
CC(C)c1cc(C(C)C)c(S(=O)(=O)NCC(=O)N2CCN(c3ncccn3)CC2)c(C(C)C)c1	-0.4	-8.7	-3.1	.	.	.	.
O=C1NC(c2ccccc2)(c2ccccc2)C(=O)N1CNc1ccccn1	2.5	2.8	3.0	.	.	.	.
CCOc1ccc(NC(=O)CN2CCCC2c2cccs2)cc1S(=O)(=O)N1CCCC1 (stereo not drawn)	-1.2	-2.1	41.8*	13.9	.	6.7	1.7
O=S(=O)(O)c1cc(O)c2cc(Nc3ccccc3)ccc2c1	32.5*	.	26.3*	8.8	.	31.1*	14.1*
COC(=O)C(=Cc1ccncc1)c1cccc2ccccc12	0.1	1.7	39.7*	-10.5	.	7.3	2.1
O=C(NC(=S)Nn1cnnc1)c1ccccc1	-2.5	-5.1	-3.6	15.4	.	.	.
CCN(CC)CCn1c2ccccc2c2cnc(N)c(C#N)c21	16.8	-3.3	16.4*	-19.8	-2.2	21.2*	32.7*
CCN(CC)CCC(=O)Nc1cccc2c1C(=O)c1ccccc1C2=O	-29.4	1.7	27.3*	14.3	-0.1	4.4	37.5*
CCN(CC)CCNC(=O)c1ccc2c(c1NCCO)C(=O)c1ccccc1C2=O	4.4	3.0	21.6*	-32.3	-1.3	15.1	29.8*
Cc1ccc(C)c(S(=O)(=O)N2CCN(c3ncccn3)CC2)c1	2.7	-0.4	15.2*	-22.2	-4.6	8.5	3.1
Cn1c(-c2ccc(N)cc2)nc2ccccc21	-1.5	-2.8	-3.9	-0.8	-6.7	.	.
Fc1ccc(COc2cccc(CNCc3ccncc3)c2)cc1	-0.4	4.7	37.7*	-2.3	-18.1	-0.4	1.4
Cc1cccc(NC(=O)CSc2ncnc3sc4c(c23)CCCC4)c1	-1.4	-8.4	-4.4	.	.	.	.
COc1ccc(N2CCN(C(=O)CNC(=O)Cn3cnc4sc(C)c(C)c4c3=O)CC2)cc1	-0.3	0.1	86.4*	-0.4	7.3	2.5	3.6
Cc1cccc(Nc2nnc(SCC(=O)c3c(N)n(C4CC4)c(=O)[nH]c3=O)s2)c1	8.6	1.0	-1.8	2.1	.	.	.
COc1ccccc1C(=O)NC(CCSC)C(=O)NCC(c1cccs1)N(C)C (stereo not drawn)	2.8	5.1	14.2*	2.1	.	11.4	2.2
COC(=O)C1CN(C2CCCC2)CCS(=O)(=O)N1Cc1cn(Cc2ccc(OC)cc2)nn1 (stereo not drawn)	-3.7	-0.6	15.5*	.	.	4.0	2.4
O=S(=O)(c1cc(O)ccc1O)c1cccc2c(S(=O)(=O)c3cc(O)ccc3O)cccc12	32.9*	11.8	20.3*	28.4	.	36.9*	16.9*
COC(=O)c1ccc(Oc2ccc3nnc(C)n3n2)cc1	7.5	-0.3	13.2*	-19.9	-4.1	-1.5	3.2
COc1ccc2c(CC(=O)N3CCN(S(=O)(=O)c4ccc(F)cc4)CC3)coc2c1	6.7	-2.5	73.0*	-2.5	.	12.1	6.1
CCc1ccc(NC(=O)CCCN2C(=S)NC(C)(C)CC2C)cc1 (stereo not drawn)	1.7	-2.5	19.5*	8.7	5.5	2.6	2.9
SMILES	UHRF1 binding	PRMT1 FP inh	MBD2 inh	PfG6PD inh	PfM18AAP inh	UHRF1 DNA bind	MBD2 confirm
Cc1[nH]nc2c1C(c1ccco1)C(C#N)=C(N)O2 (stereo not drawn)	-6.2	0.9	1.7	-7.5	14.0	.	.
Cc1ccc(C2C(C#N)=C(N)N(c3cccnc3)C3=C2C(=O)CCC3)c(C)c1 (stereo not drawn)	1.6	-0.4	0.9	4.4	-0.3	.	.
Cc1cc(C)c(OCC(=O)OCC(=O)NNC(=O)c2ccccc2F)c(C)c1	3.2	-0.5	21.8*	-17.3	.	5.4	1.8
Cc1nc2ccc(C(=O)Nc3ccccc3Cl)cc2s1	17.9	8.0	20.4*	6.3	-8.5	5.7	2.0
Cc1cc(Nc2cc(C(F)(F)F)cc(C(F)(F)F)c2)cc(=O)n1-c1cc(C(F)(F)F)cc(C(F)(F)F)c1	0.7	-2.2	1.5	.	.	.	.
O=C(OCc1ccccc1)[C@H](Cc1ccccc1)NC(=O)[C@@H]1CC=C[C@@H]2CCN(C3CCCCC3)C(=O)[C@@H]21	-1.1	-0.3	2.5	.	.	.	.
COCCn1c(N)c(N(Cc2ccccc2)C(=O)c2ccc3ccccc3c2)c(=O)[nH]c1=O	26.3*	-4.3	13.3*	-1.9	0.5	5.6	2.2
O=C1CC(N2CCN(Cc3ccccc3)CC2)C(=O)N1 (stereo not drawn)	2.5	4.3	-4.4	-15.7	4.9	.	.
O=c1/c(=C\c2cc([N+](=O)[O-])cc([N+](=O)[O-])c2O)sc2nc3ccccc3n12	.	.	.	46.3	11.4	.	.
COc1ccccc1CN1CC(C(=O)NCCc2ccc(C)o2)CCC1=O (stereo not drawn)	-1.6	18.3	-0.9	4.4	-66.1	.	.
O=C(CCS(=O)(=O)c1ccc(Br)cc1)N1CCN(c2ccc(F)cc2)CC1	72.8*	2.7	25.7*	-9.9	-0.8	8.8	2.4
CCOC(=O)[C@@H]1c2[nH]c3ccccc3c2C[C@@]2(C(=O)OC)C=CCN12	0.4	11.1	6.4	.	.	.	.
Nn1c(SCc2cccc3ccccc23)nnc1-c1cc(-c2ccc(Cl)cc2)n[nH]1	1.0	0.5	3.0	.	.	.	.
CCOC(=O)C1=NOC(C(=O)Nc2nccs2)(C(=O)C2CC2)C1 (stereo not drawn)	0.0	-5.0	-2.2	.	.	.	.
C[C@H]1[C@@H](N(C)C)CC[C@@]23CCCN2C(=O)CCC[C@@H]13	-1.9	-2.3	-1.6	.	.	.	.
CCC(=O)c1ccc(OCC(=O)OC(C)C(=O)NCc2ccc3c(c2)OCO3)cc1 (stereo not drawn)	-0.9	-3.5	79.0*	-3.3	.	9.3	2.2
CC(C)C[C@H](NC1(C(=O)NCCc2c[nH]c3ccccc23)CCN(C)CC1)C(=O)NCCCc1ccccc1	-1.8	0.2	-0.9	.	.	.	.
CCCCOc1ccc(C(=O)Nc2ccc(N3CCN(C(=O)C(C)C)CC3)cc2)cc1	-1.9	-3.0	33.0*	-4.1	8.3	7.5	3.8
CCCCCCCCN1CCS(=O)(=O)N(Cc2ccc(C(F)(F)F)cc2)C(C(=O)OC)C1 (stereo not drawn)	-0.9	0.8	-0.5	.	.	.	.
Cc1cc(C)cc(C(=O)OCCCN(C)C2CN(Cc3cn(Cc4ccccc4Cl)nn3)S(=O)(=O)C2)c1 (stereo not drawn)	5.5	1.8	-0.7	.	.	.	.
O=C(NC(=S)NNC(=O)c1cccs1)c1ccccc1	-2.6	4.2	-3.7	13.7	10.5	.	.
CN(C)c1ccc(O)c2c1CC1CC3[C@@H](N(C)C)C(=O)C(C(N)=O)=C(O)[C@]3(O)C(=O)C1=C2O (stereo partly drawn)	80.2*	31.3*	35.5*	21.3	22.7	36.1*	14.9*

Screening data from PubChem BioAssay.
